This is an account of results in PubChem BioAssay (EPA / NIEHS).

Test [1] can be described thus: ATG_NFI_CIS: Attagene CIS-FACTORIAL HepG2 Assay for human Nuclear Factor I (NFI) (AID 2282989). To be noted: HepG2 cis-regulatory reporter, NFI response element transcription; actives raise or lower the signal. The method, boiled down: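 Read-out: reporter mRNA via RT-PCR plus capillary electrophoresis with fluorescence detection. Transiently transfected HepG2 (endogenous TF activity on cis promoters), 24 h compound exposure; gain or loss of signal fitted against DMSO.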

The target in test [2] is Myc proto-oncogene protein (Homo sapiens) (UniProt P01106). The test can be described thus: ATG_Myc_CIS: Attagene CIS-FACTORIAL HepG2 Assay for human Myelocytomatosis (Myc) Proto-Oncogene Transcription Factor (AID 2282990). To be noted: HepG2, Attagene cis-reporter transcription factor activity; actives raise or lower the signal. The method, boiled down:
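Transiently transfected HepG2 cells bearing cis-promoter reporter units for endogenous transcription factors; 24 h exposure. Reporter mRNA measured by RT-PCR, 6-FAM primer extension, HpaI cut and capillary electrophoresis; bidirectional fit relative to DMSO.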

Test [3] in a line: ATG_NF_kB_CIS: Attagene CIS-FACTORIAL HepG2 Assay for human Nuclear Factor Kappa B (NF-kB) (AID 2282991). To be noted: HepG2 Attagene cis-factorial NF-kB reporter mRNA; actives raise or lower the signal. The method, boiled down: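 Read-out: reporter transcript levels quantified by RT-PCR plus capillary electrophoresis of 6-FAM-labelled, HpaI-cut fragments. Transfected HepG2 cells, 24 h compound exposure, endogenous NF-kB-driven cis element; gain or loss scored versus DMSO.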

Test [4] is described as follows: ATG_NRF2_ARE_CIS: Attagene CIS-FACTORIAL HepG2 Assay for human Nuclear Factor Erythroid 2 Related Factor 2 (NFR2) response to Antioxidant Response Elements (ARE) (AID 2282992).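 On AC50: reporter mRNA level measured by RT-PCR and capillary electrophoresis fluorescence.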 To be noted: HepG2 Attagene ARE/NRF2 reporter, transcription factor activity; actives raise or lower the signal. The method, boiled down:
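Endogenous transcription factor activity in human liver HepG2 cells is tracked via a cis-element-driven reporter within a multiplexed set. mRNA induction is read by RT-PCR and capillary electrophoresis after 24 h, with DMSO as baseline.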

Test [5] can be described thus: ATG_Oct_MLP_CIS: Attagene CIS-FACTORIAL HepG2 Assay for human Octamer-Binding Transcription Factor (Oct) (AID 2282993). To be noted: HepG2 Attagene cis-factorial Oct reporter, mRNA; actives raise or lower the signal. The method, boiled down: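 Read-out: reporter mRNA via RT-PCR plus capillary electrophoresis of 6-FAM-labelled fragments. Transiently transfected HepG2, 24 h exposure, endogenous TF activity on cis elements. Gain or loss of signal fitted relative to DMSO.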

In test [6] the target is Cellular tumor antigen p53 (Homo sapiens) (UniProt P04637). Briefly: ATG_p53_CIS: Attagene CIS-FACTORIAL HepG2 Assay for human p53 Transcription Factor (AID 2282994). To be noted: HepG2 p53 cis-element reporter, Attagene mRNA; actives raise or lower the signal. An outline of the steps: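 Steps: transfect HepG2 with multiplexed cis reporter constructs; dose chemicals 24 h; extract RNA, reverse-transcribe, PCR-amplify reporter sequences; FAM-label, HpaI-digest, resolve fragments by CE. Activity fitted both directions relative to DMSO.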

Test [7] can be described thus: BSK_3C_uPAR: BioMAP Diversity Plus: 3C Assay for Urokinase-type plasminogen activator receptor (uPAR) Biomarker Activity (AID 2282998). To be noted: BioMAP 3C HUVEC, uPAR biomarker ELISA; actives raise or lower the signal. The method, boiled down:
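HUVEC primary cells; 24 h post-dose; uPAR by ELISA; gain or loss of signal fitted bidirectionally vs DMSO baseline.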

The nature of test [8]: BSK_3C_VCAM1: BioMAP Diversity Plus: 3C Assay for Vascular cell adhesion molecule 1 (VCAM1) Biomarker Activity (AID 2282999). To be noted: BioMAP 3C HUVEC, VCAM1 ELISA, cytokine-stimulated; actives raise or lower the signal. An outline of the steps:
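HUVEC primary cells, 24 h compound exposure; VCAM-1 by ELISA; gain/loss of signal fitted bidirectionally vs DMSO baseline.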

Test [9] in a line: BSK_4H_Eotaxin3: BioMAP Diversity Plus: 4H Assay for Eotaxin 3 Biomarker Activity (AID 2283000).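 On outcome: CCL26 protein level quantified by ELISA in parallel with SRB cytotoxicity check.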 To be noted: primary human endothelial cells (HUVEC); actives raise or lower the signal. The method, boiled down: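 Endothelial primary cells (human umbilical vein) exposed to compound for 24 h. ELISA detection of Eotaxin-3.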
Test [10] deals with human Peroxisome Proliferator-activated Receptor alpha (PPARa), PPARA (gene 5465) (UniProt Q07869). The test can be described thus: ATG_PPARa_TRANS: Attagene TRANS-FACTORIAL HepG2 Assay for human Peroxisome Proliferator-activated Receptor alpha (PPARa) (AID 2283001; active means hit-call score of the fitted dose curve at least 0.9, where 1 is the maximum;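 on AC50: potency for gain of reporter signal over DMSO so agonist or activator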). The method, boiled down:
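HepG2, transient MRTU transfection, 24 h treatment. RT-PCR → FAM labelling → capillary electrophoresis. Fit vs DMSO, positive direction.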

Test [11] deals with human Peroxisome Proliferator-activated Receptor delta (PPARd), PPARD (gene 5467) (UniProt Q03181). Briefly: ATG_PPARd_TRANS: Attagene TRANS-FACTORIAL HepG2 Assay for human Peroxisome Proliferator-activated Receptor delta (PPARd) (AID 2283002; active means hit-call score of the fitted dose curve at least 0.9, where 1 is the maximum). The method, boiled down:
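HepG2 cells transiently transfected with GAL4-UAS multiplexed reporter units driven by exogenous chimeric NR-GAL4 proteins; 24 h compound exposure. Reporter mRNA measured by RT-PCR, 6-FAM primer extension, HpaI digestion and capillary electrophoresis; gain of signal fitted relative to DMSO.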

Read-out in test [12]: Intercellular Adhesion Molecule 1 (ICAM1), ICAM1 (gene 3383)
The test can be described thus: BSK_3C_ICAM1: BioMAP Diversity Plus: 3C Assay for Intercellular Adhesion Molecule 1 (ICAM1) Biomarker Activity (AID 2283003). To be noted: primary human endothelial cells (HUVEC); actives raise or lower the signal. An outline of the steps: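 ELISA readout of ICAM1 in human umbilical vein endothelial cells in the 3C system, taken 24 h post-dose. Gain or loss of signal versus DMSO was fitted in both directions, with SRB total-protein staining run in parallel.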

Test [13] addresses human Retinoic Acid Receptor beta (RARb), RARB (gene 5915) (UniProt P10826). Briefly: ATG_RARb_TRANS: Attagene TRANS-FACTORIAL HepG2 Assay for human Retinoic Acid Receptor beta (AID 2283004; active means hit-call score of the fitted dose curve at least 0.9, where 1 is the maximum). An outline of the steps: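 HepG2, transient MRTU transfection, NR–Gal4 chimera, 24 h treatment; RT-PCR plus CE fluorescence detection of reporter mRNA; gain of signal vs DMSO.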
Test [14] can be described thus: BSK_3C_Proliferation: Cell Proliferation Assessment in the BioMAP Diversity Plus: 3C Assay (AID 2283006).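 On AC50: potency may reflect either rise or fall in cell number versus DMSO.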 To be noted: primary human endothelial cells (HUVEC). An outline of the steps:
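Proliferation as total protein: sulforhodamine B (0.1%) stain of TCA-fixed subconfluent human umbilical vein endothelial cells, absorbance 560 nm, 48 h after dosing. Activity fitted in both directions against DMSO baseline.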

Test [15] concerns the target Peroxisome proliferator-activated receptor gamma (Homo sapiens) (UniProt P37231). The test can be described thus: ATG_PPARg_TRANS: Attagene TRANS-FACTORIAL HepG2 Assay for human Peroxisome Proliferator-activated Receptor-gamma (PPARg) (AID 2283007; active means hit-call score of the fitted dose curve at least 0.9, where 1 is the maximum). The method, boiled down:
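Read-out: reporter mRNA induction, detected by fluorescence after RT-PCR and capillary electrophoresis. Transiently transfected human HepG2 liver cells carrying a chimeric NR-Gal4 construct were dosed for 24 h; activity was fitted upward relative to DMSO.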

Test [16] concerns the target Nuclear receptor subfamily 1 group I member 2 (Homo sapiens) (UniProt O75469). The test can be described thus: ATG_PXR_TRANS: Attagene TRANS-FACTORIAL HepG2 Assay for human Pregnane X Receptor (PXR) (AID 2283008; active means hit-call score of the fitted dose curve at least 0.9, where 1 is the maximum). The method, boiled down: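 HepG2 transfected (FuGene 6) with GAL4-UAS reporter units + PXR-Gal4 chimera; dosed 24 h. Total RNA → oligo(dT) RT → PCR → 6-FAM primer extension → HpaI cut → CE. Gain-of-signal vs DMSO.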

For test [17], the target named is human Retinoic Acid Receptor gamma (RARg), RARG (gene 5916) (UniProt P13631). The test can be described thus: ATG_RARg_TRANS: Attagene TRANS-FACTORIAL HepG2 Assay for human Retinoic Acid Receptor gamma (RARg) (AID 2283009; active means hit-call score of the fitted dose curve at least 0.9, where 1 is the maximum). The method, boiled down:
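Transactivation of exogenous RARg-Gal4 fusion measured as reporter transcript induction after 24 h in transfected HepG2 cells. RNA reverse-transcribed, amplified, fluorescently labeled and resolved by capillary electrophoresis; increase relative to DMSO.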

Test [18] has as its target human RAR-related Orphan Receptor beta (RORb), RORB (gene 6096) (UniProt Q92753). Briefly: ATG_RORb_TRANS: Attagene TRANS-FACTORIAL HepG2 Assay for human RAR-related Orphan Receptor beta (RORb) (AID 2283010; active means hit-call score of the fitted dose curve at least 0.9, where 1 is the maximum). The method, boiled down:
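Read-out is reporter mRNA induction, quantified by RT-PCR with fluorescent capillary electrophoresis, 24 h post-dose in transiently transfected HepG2 expressing exogenous NR-Gal4 chimera. Activity fitted upward versus DMSO.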

The target in test [19] is human RAR-related Orphan Receptor gamma (RORg), RORC (gene 6097) (UniProt P51449). Briefly: ATG_RORg_TRANS: Attagene TRANS-FACTORIAL HepG2 Assay for human RAR-related Orphan Receptor gamma (RORg) (AID 2283011; active means hit-call score of the fitted dose curve at least 0.9, where 1 is the maximum). The method, boiled down: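 Activity is scored as increase in GAL4-UAS reporter mRNA over DMSO, detected by fluorescent RT-PCR and capillary electrophoresis in HepG2 cells transiently expressing a RORg-Gal4 chimera, 24 h after dosing.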

For test [20], the target named is Retinoic acid receptor alpha (Homo sapiens) (UniProt P10276). The test can be described thus: ATG_RARa_TRANS: Attagene TRANS-FACTORIAL HepG2 Assay for human Retinoic Acid Receptor alpha (RARa) (AID 2283005; active means hit-call score of the fitted dose curve at least 0.9, where 1 is the maximum). An outline of the steps: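 HepG2 transiently transfected with multiplex GAL4-UAS reporter units including a human RARa–GAL4 chimera; 24 h compound exposure. Reporter mRNA quantified by RT-PCR, 6-FAM labeling and capillary electrophoresis; gain of signal versus DMSO.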

SMILES strings stand for the structures. Inconclusive results are not listed. Calls of active or inactive are those of the source. How the source made its calls, unless noted: active means hit-call score of the fitted dose curve at least 0.9, where 1 is the maximum; inactive means score below 0.9.

Chain of human Peroxisome Proliferator-activated Receptor delta (PPARd), PPARD (gene 5467) (Q03181 whole entry, looked up, the tested form may be a part): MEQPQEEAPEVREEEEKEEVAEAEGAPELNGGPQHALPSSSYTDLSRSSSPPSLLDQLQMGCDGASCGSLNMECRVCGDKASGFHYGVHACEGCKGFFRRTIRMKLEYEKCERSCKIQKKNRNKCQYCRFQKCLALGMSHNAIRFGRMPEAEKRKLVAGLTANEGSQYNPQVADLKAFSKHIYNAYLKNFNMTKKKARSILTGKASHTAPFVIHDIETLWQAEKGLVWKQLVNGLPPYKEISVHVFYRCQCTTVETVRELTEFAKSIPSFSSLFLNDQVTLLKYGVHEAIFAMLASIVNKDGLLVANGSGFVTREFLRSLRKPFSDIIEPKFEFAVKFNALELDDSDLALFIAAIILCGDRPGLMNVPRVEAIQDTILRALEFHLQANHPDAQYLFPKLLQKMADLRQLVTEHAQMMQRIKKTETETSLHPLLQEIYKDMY
Chain of Peroxisome proliferator-activated receptor gamma (Homo sapiens) (P37231 whole entry, looked up, the tested form may be a part): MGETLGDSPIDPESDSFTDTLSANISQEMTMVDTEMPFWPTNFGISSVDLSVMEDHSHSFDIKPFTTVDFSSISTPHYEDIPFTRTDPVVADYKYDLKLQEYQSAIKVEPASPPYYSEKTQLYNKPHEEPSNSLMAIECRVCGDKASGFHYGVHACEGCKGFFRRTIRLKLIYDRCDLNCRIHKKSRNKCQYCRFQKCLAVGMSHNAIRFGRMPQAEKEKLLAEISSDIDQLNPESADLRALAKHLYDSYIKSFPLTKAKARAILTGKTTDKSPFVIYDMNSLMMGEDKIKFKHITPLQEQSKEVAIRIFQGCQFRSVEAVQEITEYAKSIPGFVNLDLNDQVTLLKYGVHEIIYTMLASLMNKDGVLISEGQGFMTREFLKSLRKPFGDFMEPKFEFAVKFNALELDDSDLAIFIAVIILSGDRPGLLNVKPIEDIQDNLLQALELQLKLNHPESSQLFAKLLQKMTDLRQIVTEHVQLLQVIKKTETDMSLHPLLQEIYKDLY
Chain of human Peroxisome Proliferator-activated Receptor alpha (PPARa), PPARA (gene 5465) (Q07869 whole entry, looked up): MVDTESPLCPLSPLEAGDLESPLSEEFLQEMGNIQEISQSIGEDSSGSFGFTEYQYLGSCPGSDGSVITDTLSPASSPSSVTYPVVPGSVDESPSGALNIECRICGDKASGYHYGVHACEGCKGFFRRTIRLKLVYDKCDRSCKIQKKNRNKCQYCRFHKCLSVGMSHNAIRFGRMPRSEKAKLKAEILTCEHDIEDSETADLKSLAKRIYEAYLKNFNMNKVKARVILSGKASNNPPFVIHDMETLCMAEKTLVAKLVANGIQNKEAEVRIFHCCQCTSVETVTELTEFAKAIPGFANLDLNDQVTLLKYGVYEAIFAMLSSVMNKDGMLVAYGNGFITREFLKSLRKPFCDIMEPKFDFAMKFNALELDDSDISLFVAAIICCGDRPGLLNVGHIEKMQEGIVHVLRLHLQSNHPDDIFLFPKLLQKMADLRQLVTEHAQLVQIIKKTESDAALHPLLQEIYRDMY
Chain of human Retinoic Acid Receptor gamma (RARg), RARG (gene 5916) (P13631 whole entry, looked up, the tested form may be a part): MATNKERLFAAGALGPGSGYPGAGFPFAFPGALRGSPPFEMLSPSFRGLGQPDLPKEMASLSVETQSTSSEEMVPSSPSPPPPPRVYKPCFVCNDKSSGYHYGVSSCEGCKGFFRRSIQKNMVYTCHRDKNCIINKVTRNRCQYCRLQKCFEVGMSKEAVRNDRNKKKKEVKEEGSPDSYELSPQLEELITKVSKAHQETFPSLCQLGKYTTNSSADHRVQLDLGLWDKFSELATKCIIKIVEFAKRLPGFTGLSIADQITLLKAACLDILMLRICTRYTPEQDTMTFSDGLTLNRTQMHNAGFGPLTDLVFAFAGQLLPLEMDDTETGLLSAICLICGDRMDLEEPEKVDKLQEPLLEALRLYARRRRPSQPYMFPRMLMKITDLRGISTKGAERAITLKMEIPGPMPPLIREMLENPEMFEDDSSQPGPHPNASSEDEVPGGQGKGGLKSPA
Chain of Myc proto-oncogene protein (Homo sapiens) (P01106 whole entry, looked up): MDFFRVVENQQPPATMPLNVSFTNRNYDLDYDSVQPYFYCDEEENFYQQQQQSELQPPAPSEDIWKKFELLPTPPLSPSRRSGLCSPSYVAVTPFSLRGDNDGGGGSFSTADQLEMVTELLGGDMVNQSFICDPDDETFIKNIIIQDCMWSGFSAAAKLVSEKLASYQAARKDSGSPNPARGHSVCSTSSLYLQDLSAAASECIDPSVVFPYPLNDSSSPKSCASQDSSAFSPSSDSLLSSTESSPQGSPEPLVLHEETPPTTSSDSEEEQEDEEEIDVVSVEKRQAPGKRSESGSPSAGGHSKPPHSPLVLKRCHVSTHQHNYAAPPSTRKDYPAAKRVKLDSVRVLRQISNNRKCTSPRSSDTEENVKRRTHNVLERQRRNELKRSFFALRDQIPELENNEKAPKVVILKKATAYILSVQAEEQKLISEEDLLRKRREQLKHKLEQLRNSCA
Chain of Cellular tumor antigen p53 (Homo sapiens) (P04637 whole entry, looked up, the tested form may be a part): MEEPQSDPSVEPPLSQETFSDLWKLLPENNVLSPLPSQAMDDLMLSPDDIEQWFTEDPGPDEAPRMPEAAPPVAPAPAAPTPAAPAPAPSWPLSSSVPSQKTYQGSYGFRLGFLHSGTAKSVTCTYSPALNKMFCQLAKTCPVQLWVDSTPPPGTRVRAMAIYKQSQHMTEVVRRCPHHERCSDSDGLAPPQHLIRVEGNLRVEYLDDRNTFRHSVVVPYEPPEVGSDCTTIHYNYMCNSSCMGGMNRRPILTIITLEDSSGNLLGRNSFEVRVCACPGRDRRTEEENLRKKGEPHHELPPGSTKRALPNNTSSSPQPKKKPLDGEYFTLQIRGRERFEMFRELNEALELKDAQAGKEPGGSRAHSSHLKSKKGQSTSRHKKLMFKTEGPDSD
Chain of human RAR-related Orphan Receptor gamma (RORg), RORC (gene 6097) (P51449 whole entry, looked up, the tested form may be a part): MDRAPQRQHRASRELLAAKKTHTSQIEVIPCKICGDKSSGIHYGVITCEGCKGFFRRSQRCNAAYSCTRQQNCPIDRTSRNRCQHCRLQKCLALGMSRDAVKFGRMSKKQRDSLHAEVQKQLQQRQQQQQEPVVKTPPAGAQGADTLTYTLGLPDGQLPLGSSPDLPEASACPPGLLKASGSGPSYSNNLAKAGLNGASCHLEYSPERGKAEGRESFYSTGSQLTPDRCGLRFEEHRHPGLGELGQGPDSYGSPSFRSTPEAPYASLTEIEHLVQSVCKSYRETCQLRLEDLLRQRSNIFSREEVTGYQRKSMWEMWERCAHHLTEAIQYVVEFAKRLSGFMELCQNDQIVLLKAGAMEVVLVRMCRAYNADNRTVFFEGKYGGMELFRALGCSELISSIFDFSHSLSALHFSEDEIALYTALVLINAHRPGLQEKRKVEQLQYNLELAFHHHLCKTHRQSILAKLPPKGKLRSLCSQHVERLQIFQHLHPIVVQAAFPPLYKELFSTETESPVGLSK
Chain of Nuclear receptor subfamily 1 group I member 2 (Homo sapiens) (O75469 whole entry, looked up, the tested form may be a part): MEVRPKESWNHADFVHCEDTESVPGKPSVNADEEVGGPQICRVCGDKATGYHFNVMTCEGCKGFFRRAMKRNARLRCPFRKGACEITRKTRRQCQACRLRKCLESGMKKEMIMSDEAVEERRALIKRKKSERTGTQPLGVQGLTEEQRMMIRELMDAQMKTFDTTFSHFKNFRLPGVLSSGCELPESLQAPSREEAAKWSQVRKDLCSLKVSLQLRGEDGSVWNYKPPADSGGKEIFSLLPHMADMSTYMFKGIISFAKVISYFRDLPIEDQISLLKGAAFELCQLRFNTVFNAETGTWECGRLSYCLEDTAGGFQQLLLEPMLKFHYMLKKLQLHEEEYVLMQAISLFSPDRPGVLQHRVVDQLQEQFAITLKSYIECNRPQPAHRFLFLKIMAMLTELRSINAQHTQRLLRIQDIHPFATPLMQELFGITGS
Chain of human Retinoic Acid Receptor beta (RARb), RARB (gene 5915) (P10826 whole entry, looked up, the tested form may be a part): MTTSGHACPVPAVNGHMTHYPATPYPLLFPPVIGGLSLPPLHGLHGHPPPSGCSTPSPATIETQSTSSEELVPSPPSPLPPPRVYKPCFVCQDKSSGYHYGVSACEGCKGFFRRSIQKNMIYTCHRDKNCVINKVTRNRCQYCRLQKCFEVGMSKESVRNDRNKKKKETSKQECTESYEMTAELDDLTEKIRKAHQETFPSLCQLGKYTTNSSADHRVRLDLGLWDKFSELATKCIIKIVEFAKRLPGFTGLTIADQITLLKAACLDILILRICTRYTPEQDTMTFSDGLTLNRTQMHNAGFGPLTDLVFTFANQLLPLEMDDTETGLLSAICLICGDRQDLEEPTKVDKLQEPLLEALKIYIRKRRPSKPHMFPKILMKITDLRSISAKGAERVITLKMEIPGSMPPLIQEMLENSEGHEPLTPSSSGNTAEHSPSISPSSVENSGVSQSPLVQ
Chain of human RAR-related Orphan Receptor beta (RORb), RORB (gene 6096) (Q92753 whole entry, looked up, the tested form may be a part): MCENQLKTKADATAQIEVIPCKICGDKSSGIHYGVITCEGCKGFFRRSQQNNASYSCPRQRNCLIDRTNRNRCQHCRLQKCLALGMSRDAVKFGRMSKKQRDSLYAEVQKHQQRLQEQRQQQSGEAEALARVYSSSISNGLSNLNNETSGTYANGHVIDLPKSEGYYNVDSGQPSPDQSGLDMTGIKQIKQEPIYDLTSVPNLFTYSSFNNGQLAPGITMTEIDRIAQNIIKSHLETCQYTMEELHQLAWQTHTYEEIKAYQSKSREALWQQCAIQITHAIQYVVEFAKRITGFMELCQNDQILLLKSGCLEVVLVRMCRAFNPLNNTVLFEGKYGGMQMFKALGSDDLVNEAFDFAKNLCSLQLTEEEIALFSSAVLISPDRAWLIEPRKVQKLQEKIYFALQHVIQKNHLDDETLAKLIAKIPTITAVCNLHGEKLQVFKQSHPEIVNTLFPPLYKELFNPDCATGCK

The AC50 is the concentration giving half of the maximal activity seen. Turning to `C=CCOCC(O)CCl` (stereo not drawn), the result in [1], in test [2], in test [3], in test [5], in test [6] and in test [7] was inactive. Moreover, the outcome in test [8], in test [9], in test [10], in test [11], in [12] and in test [13] was inactive. The outcome in test [14], in test [15], in [17], in test [18] and in test [19] was inactive. Further, the values for the AC50 in test [4] and in test [16] were 63 µM (active) and 47.2 µM (active), respectively.

As for `N#[N+]c1ccc2c(S(=O)(=O)[O-])cccc2c1O`, the result in test [1], in test [2], in [3], in test [4], in [5] and in [6] was inactive. For the same compound, the result in test [7], in test [8], in [9], in test [12], in test [14] and in [17] was inactive. Further, the result in test [18] was inactive.

Regarding `CC(=O)c1ccc2c(c1)CCCC2`, the compound was called inactive in [1], in test [2], in test [3], in test [4], in test [5] and in [6]. For the same compound, the compound was called inactive in test [10], in test [11], in test [15] and in [16].

As to `C=C(C)C(=O)OCC(C)C`, the compound was classed as inactive in test [1], in test [2], in test [3], in [4], in test [5] and in [6]. In [10], the call was inactive.

Take `CC(=O)[C@H]1[C@H](C#N)C[C@H]2[C@@H]3CC=C4C[C@@H](O)CC[C@]4(C)[C@H]3CC[C@@]21C`: the compound was classed as inactive in test [1], in test [2], in test [3], in test [4], in test [5] and in test [6]. The compound was called inactive in test [10], in [13], in [16], in test [18] and in test [19].

Regarding `O=C(O)CC(C(=O)O)C(CC(=O)O)C(=O)O` (stereo not drawn), the outcome in test [1], in [2], in test [3], in test [4], in test [5] and in test [6] was inactive. Moreover, the call in test [10], in test [11], in test [15], in test [16] and in test [17] was inactive.

For `O=[N+]([O-])c1ccc(CO)cc1`, the compound was called inactive in test [1], in [2], in [3], in [4], in [5] and in [6]. Also, the result in test [10], in [11], in [16] and in [18] was inactive.

Take `CC(C)c1ccc2c(c1)CC[C@H]1[C@](C)(CN)CCC[C@]21C`: the compound was classed as inactive in [1], in test [2], in [4], in test [6], in test [11] and in test [16]. Besides, the figures for the AC50 in [3], in test [5] and in test [10] were 5.84 µM (active), 5.89 µM (active) and 6.09 µM (active), respectively.

For `CCCCC(CC)COC(=O)c1ccccc1O` (stereo not drawn), the outcome in test [1], in test [2], in test [3], in [4], in test [5] and in test [6] was inactive. Further, the outcome in test [8], in [11], in test [12], in [13], in test [20] and in [15] was inactive. Moreover, the compound was called inactive in [16], in [18] and in test [19]. For the same compound, the half-maximal activity concentration (AC50) was 17.9 µM (active) in test [7], 15.2 µM (active) in [9] and 17.3 µM (active) in test [14].

For `CCC(CC)C(=O)O`, the call in [1], in test [2], in [3], in test [4], in [5] and in [6] was inactive. For the same compound, the compound was classed as inactive in test [10], in [11], in [13] and in test [18].
